Test results: PubChem BioAssay AID624330 (Southern Research Specialized Biocontainment Screening …, 2012)
Where “and” joins values, the source holds several entries; their conditions need not be identical. Equal values may be shown once. About 2,100 (0.62%) of roughly 340,000 compounds were called active.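 Rule for the calls: active = first-screen hits whose inhibition reached a set limit at any dose in the follow-up dose series; inconclusive = inhibition above the set first-screen limit but never retested; inactive = the rest.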 These entries were drawn from the full list. Potency and affinity values are given separately.

Target: Rac GTPase-activating protein 1 (Homo sapiens) (UniProt Q9H0H5)
Sequence (Q9H0H5 whole entry, looked up): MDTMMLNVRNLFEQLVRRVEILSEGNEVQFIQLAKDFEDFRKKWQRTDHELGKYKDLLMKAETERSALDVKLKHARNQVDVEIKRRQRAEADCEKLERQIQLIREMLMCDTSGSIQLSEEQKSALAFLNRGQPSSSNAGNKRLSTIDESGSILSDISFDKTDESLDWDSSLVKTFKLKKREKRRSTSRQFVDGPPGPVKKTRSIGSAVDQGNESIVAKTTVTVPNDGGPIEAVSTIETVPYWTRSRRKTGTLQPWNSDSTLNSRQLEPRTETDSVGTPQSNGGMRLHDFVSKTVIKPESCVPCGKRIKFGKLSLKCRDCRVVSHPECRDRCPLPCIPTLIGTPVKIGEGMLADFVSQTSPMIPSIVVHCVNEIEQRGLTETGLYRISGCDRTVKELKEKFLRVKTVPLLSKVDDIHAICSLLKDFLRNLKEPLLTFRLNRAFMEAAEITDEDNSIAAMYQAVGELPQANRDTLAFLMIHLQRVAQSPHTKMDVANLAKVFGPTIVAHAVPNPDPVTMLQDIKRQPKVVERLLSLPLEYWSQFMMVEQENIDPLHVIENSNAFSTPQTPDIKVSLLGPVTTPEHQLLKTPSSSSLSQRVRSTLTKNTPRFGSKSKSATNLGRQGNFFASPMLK
Assay: MgcRacGAP GTPase-activating activity inhibitors, confirmation, biochemical, ADP Hunter fluorescence, primary and confirmatory (AID 624330);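 note: fluorescence reports GDP produced by GAP-driven GTP hydrolysis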
Conditions: MgcRacGAP-stimulated Rac1 GTP hydrolysis, at 30 µM, active compounds read high, GST-tagged Rac1 F28L mutant substrate

inhibition, inactive:
CCN(C(=S)NC(=O)c1ccco1)c1cccc2ccccc12 15.5%
N/C(Cc1ccc(Cl)cc1Cl)=N\OC(=O)Cc1cccs1 6.38%
O=C(COc1ccc(-c2nnco2)cc1)NC1CCS(=O)(=O)C1 (stereo unspecified) 2.22%
Cn1c(SCC(=O)N2CCc3ccccc3C2)nnc1-c1cccs1 -0.2%
COc1ccc(/C=C2\CCc3ccccc3C2=O)cc1O 12.2%
COc1cccc(/C=C2\CCc3ccccc3C2=O)c1 7.06%
COc1cc(/C=C2\CCc3ccccc3C2=O)cc(OC)c1OC 4.54%
COc1cc(C=C2C(=O)c3ccccc3C2=O)cc(OC)c1 5.79%
COc1cc(C=C2C(=O)c3ccccc3C2=O)ccc1O 15.4%
COc1cc(/C=C2/CCc3ccccc3C2=O)cc(OC)c1OC 4.12%
Cc1nc(NCC(c2ccccc2)N(C)C)c2c(C)c(C)sc2n1 (stereo unspecified) 7.93%
C=CCNC(=O)CN1CCN(Cc2ccc3c(c2)OCO3)CC1 6.33%
O=C(NNc1ccccc1[N+](=O)[O-])NC1CCCCC1 2.65%
Cc1ccc(NC(=O)CCn2c(=O)c3cccn3c3ccccc32)cc1C 7.75%
CN(CC(=O)Nc1ccccc1N1CCCC1)S(=O)(=O)c1ccc(F)cc1 3.64%
CCOC(=O)NNC(=O)c1[nH]c2ccc(Br)cc2c1-c1ccccc1 9.63%
O=C(O)c1cccc(Nc2nc(C(F)(F)F)nc3ccccc23)c1 2.84%
OCCN(CCO)c1ccc(C(c2ccccc2Cl)c2ccc(N(CCO)CCO)cc2Cl)c(Cl)c1 4.93%
OCCN(CCO)c1cc2c3ccccc3ccc2c2ccccc12 16%
CC(Oc1cc2oc(=O)c3c(c2cc1Cl)CCCC3)C(=O)NCCN1CCOCC1 (stereo unspecified) 11.2%
CCC(C)c1ccc(NC(=S)NCCn2cc(Cl)cn2)cc1 (stereo unspecified) 10.6%
CC1Cc2ccccc2N1C(=S)Nc1ccc(S(N)(=O)=O)cc1 (stereo unspecified) 10.7%
CC(NCc1ccc(S(N)(=O)=O)cc1)C(=O)N1CCc2ccccc21 (stereo unspecified) 16.2%
CCOC(=O)N1CCN(c2c(N3CCN(c4ccc(F)cc4)CC3)c(=O)c2=O)CC1 6.14%
O=C(CCCn1c(=S)[nH]c2cc3c(cc2c1=O)OCO3)NCCc1ccccc1Cl 9.48%
Nc1ccc(Nc2ccncc2[N+](=O)[O-])cc1 8.85%
Clc1ccc(Nc2nc(-c3ccncc3)cs2)cc1 9.41%
Cc1ccc(Nc2nc(-c3ccncc3)cs2)cc1 8.27%
Nc1ccc(C(=O)Nc2ccc(Nc3ccncc3)cc2)cc1 5.48%
CSc1cc(/C=N/O)c(SC)s1 3.21%
CCCn1c2ccccc2c2cnn(CC(=O)N3CCN(C4CCCCC4)CC3)c(=O)c21 10.4%
O=C(O)c1cc([N+](=O)[O-])cc([N+](=O)[O-])c1N1CCN(c2cccc(C(F)(F)F)c2)CC1 -6.28%
COc1ccc(N(C(=O)COc2ccc(C)cc2)S(=O)(=O)c2ccc(C)cc2)cc1 3.97%
CC(C)(C)c1ccc(/C=C2\Oc3cc(O)ccc3C2=O)cc1 5.28%
COc1ccc(/C=C2\Oc3cc(OCC(N)=O)ccc3C2=O)cc1OC 10.9%
O=C1/C(=C/c2ccc(Br)cc2)Oc2cc(O)ccc21 7.31%
O=C1/C(=C/c2cccc(F)c2)Oc2cc(O)ccc21 6.11%
O=C(COC(=O)CNC(=O)c1ccc(Br)cc1)NCCC1=CCCCC1 11.9%
Cc1cccc2cc(CN(CC(C)C)S(=O)(=O)c3ccccc3)c(=O)[nH]c12 8.17%
O=c1c2ccccc2c(C=Nc2ccc(Cl)cn2)c(O)n1-c1cc(Cl)ccc1N1CCOCC1 12.5%
Brc1cc2[nH]cnc2c2ccccc12 8.14%
Oc1ccc2c(c1)c1ccccc1c1ncccc21 17.4%
CCN(CC(=O)Nc1c(F)cccc1F)C(=O)c1cccc(S(=O)(=O)N(C)c2ccccc2)c1 2.67%
COC(=O)C=CSC(=S)C1CCCC1=N (stereo unspecified) 6.77%
COc1ccccc1-c1cn(-c2ccccc2)c(=S)[nH]1 10.3%
N#CCCn1c(SCC(=O)c2c[nH]c3ccccc23)nc2ccccc21 15.1%
Cc1nn(-c2cc(C(F)(F)F)ccc2Cl)c2nc(C(Cl)(Cl)Cl)[nH]c(=O)c12 9.52%
COc1ccc(C2C3=C(CC(C)(C)CC3=O)Oc3ncn(Cc4ccccc4)c(=N)c32)cc1 (stereo unspecified) 2.61%
COc1cc(/C=C/C(=O)O)ccc1OCc1ccc([N+](=O)[O-])cc1 7.48%
COC(=O)C(=Cc1ccc(OCc2ccc([N+](=O)[O-])cc2)c(OC)c1)C(=O)OC 13.9%
C/C(N)=C(/C#N)C(=O)CSc1nnc(SCc2ccc(Cl)cc2)s1 2.43% and 2.31%
COc1cc(C(=O)NNC(=O)CNC(=O)C2CCCCC2)ccc1OC(C)C 0.59%
Cc1ccc(S(=O)(=O)N2[C@@H](c3ccc(F)cc3)C(C(=O)O)=C[C@H]2CC2CCCC2)cc1 11%
CN(C)c1ccc(NC(=O)CN2C(=O)CC(c3ccccc3)=Nc3ccccc32)cc1 30.9%
COc1ccc(NC(=O)CCN2C(=O)c3cccc([N+](=O)[O-])c3C2=O)cc1 6.66%
CN1CC(=O)N(CC(=O)Nc2ccc(F)cc2)c2ccccc2C1=O -12.2%
CN1CC(=O)N(CC(=O)NCc2ccc(F)cc2)c2ccccc2C1=O 1.75%
Cc1ccc(NC(=O)CN2C(=O)c3ccccc3C2=O)cc1 10.7%
O=C(CN1C(=O)c2ccccc2C1=O)Nc1ccccc1 1.35%
CN(C)c1ccc(NC(=O)CN2CCc3ccccc3C2)cc1 14.3%
CCOc1ccc(NC(=O)CCN2C(=O)c3cccc([N+](=O)[O-])c3C2=O)cc1 3.27%
